Assay outcomes deposited in PubChem by National Center for Advancing Translational Sciences (NCATS).
Hits are enriched below; roughly 11% of the tested compounds scored in any of these assays.
AMA1-RON2 inh = qHTS for Inhibitors of AMA1-RON; Towards Development of Antimalarial Drug Lead: Primary Screen; Potency, µM (highest dose often 58.2 µM), for inactives: at the top dose activity change, negative = inhibition, hits mostly inhibitors; actives 0.2% (n = 360,000); Plasmodium falciparum AMA1 (3D7) - RON2 peptide interaction; AlphaScreen AMA1-biotinylated RON2 peptide binding;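 also: 0% = vehicle wells and -100% = peptide control; nearly all actives have a fitted effect of over 45% in size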
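AMA1 (3D7) with his tag at 25 nM final met compounds first, then biotinylated RON2 peptide at 25 nM; detection used donor plus acceptor beads, 10 µg/mL apiece, read by AlphaScreen after 30 min at room temperature.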
Pf growth 96h = Primary qHTS for delayed death inhibitors of the malarial parasite plastid, 96 hour incubation; P. falciparum luciferase reporter growth, 96 h; Potency, µM (highest dose often 28.7 µM), for inactives: at the highest dose activity change, negative = inhibition, usual class: inhibitors; actives 6.9% (n = 320,000); AID 504834, 2011
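96 h incubation, 37 C, 5% CO2, of luciferase-reporter P. falciparum-infected RBCs (2% hematocrit, 0.05% parasitemia final) with test compounds; endpoint luminescence.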
Pf growth 48h = Primary qHTS for delayed death inhibitors of the malarial parasite plastid, 48 hour incubation; P. falciparum luciferase growth in erythrocytes, 48 h; actives 5.9% (n = 310,000); AID 504832, 2011; Potency, µM (doses to about 28.7 µM), inactives show at the top dose activity change, negative = inhibition, actives largely listed as inhibitors
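Firefly luciferase activity from engineered P. falciparum reports growth; inhibitors lower the luminescent signal. Cultures contained 2% hematocrit erythrocytes at 0.1% final parasitemia.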
HCV inhibitor = qHTS Assay for Inhibitors of Hepatitis C Virus (HCV); Huh7.5.1 HCVcc-Cre infection, luciferase reporter, 44 h; Potency, µM (series often up to 41.8 µM), without a hit: at the highest dose activity change, negative = inhibition, most hits filed as inhibitors; actives 3.4% (n = 340,000); AID 651820, 2012
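Reporter virus HCVcc-Cre (~0.5 moi) infects cells exposed to compound; seeding density 1,000 cells/well with 4 h settling beforehand. Luminescence, 15 sec read, taken 44 h post-infection following a 15 min RT substrate incubation.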
Starred values were filed as active, the others as inactive; [ ] = remark or other dose. Calls follow the shape of the dose curve; as a rule, active = well fitted curve in the direction sought with a large enough effect; inconclusive = small, poorly fitted or top-dose-only effect, or another doubt; inactive = no such curve, though single readings can be large; an effect the other way counts as inactive or inconclusive. Unless noted, % is scaled to controls: 0 for no effect and ±100 for the full control effect; potency is read from the fitted curve at half-maximal effect.

How did Cc1ccc2cccc(OCC(=O)Nc3cccc(S(=O)(=O)N4CCCC4)c3)c2n1 do in these assays?
AMA1-RON2 inh: -17%; Pf growth 96h: inconclusive; Pf growth 48h: 9.3µM*; HCV inhibitor: 5.6µM*

What do the screens show for `C[C@H](CO)N1C[C@H](C)[C@@H](CN(C)S(=O)(=O)c2ccccc2)Oc2c(NS(=O)(=O)c3ccccc3)cccc2C1=O`?
AMA1-RON2 inh: 5%; HCV inhibitor: 34%

How did CC(C)Oc1ccc(CNS(=O)(=O)c2csc(C(N)=O)c2)cc1 do in these assays?
AMA1-RON2 inh: 11%; Pf growth 96h: 1%; Pf growth 48h: 6.6µM*; HCV inhibitor: inconclusive

How did O=C(Nc1ccccn1)c1ccc(-c2ccccc2)cc1 do in these assays?
AMA1-RON2 inh: -8%; Pf growth 96h: -76%; Pf growth 48h: 118%; HCV inhibitor: 10µM*

Results for O=C(NCc1cccnc1)c1cc(C2CCCCN2C(=O)CCCc2ccccc2)on1 (stereo not given) ?
AMA1-RON2 inh: 10%

What do the screens show for `O=C(Nc1ccc(N2CCOCC2)cc1)c1ccc(Cl)c(S(=O)(=O)N2CCCCC2)c1`?
AMA1-RON2 inh: -7%; Pf growth 96h: inconclusive; Pf growth 48h: 10µM*; HCV inhibitor: 2.5µM*

How did Clc1nc2ccccc2cc1/C=N/Nc1nc2ccccc2[nH]1 do in these assays?
AMA1-RON2 inh: 98%; Pf growth 96h: inconclusive; Pf growth 48h: 0.52µM*; HCV inhibitor: -9%

How did Cc1ccc(C(=O)N/C(=C\c2ccc(-c3ccccc3[N+](=O)[O-])o2)C(=O)NCCCN2CCOCC2)cc1 do in these assays?
AMA1-RON2 inh: -9%; Pf growth 96h: 2.9µM*; Pf growth 48h: 1.9µM*; HCV inhibitor: 25µM*

How did Cc1cc(C)c(C#N)c(N2CCN(c3ccccc3F)CC2)n1 do in these assays?
AMA1-RON2 inh: -2%; Pf growth 96h: 12µM*; Pf growth 48h: 29%; HCV inhibitor: -5%

How did CCC(C)N(C(=O)COC(=O)c1ccccc1SCC(=O)N1CCCC1)C1CCS(=O)(=O)C1 (stereo not given) do in these assays?
AMA1-RON2 inh: 1%; Pf growth 96h: 2%; Pf growth 48h: 15%; HCV inhibitor: 12%

How did CCN1C(=NCC(C)C)N[C@@H](c2cccc(C(F)(F)F)c2)C(C(=O)OC)=C1C do in these assays?
AMA1-RON2 inh: 2%; Pf growth 96h: 0.93µM*; Pf growth 48h: 13µM*; HCV inhibitor: -15%[8.37 µM]

How did Cc1ccc(C(=O)CCNc2ccc(Br)cc2)o1 do in these assays?
AMA1-RON2 inh: -10%; Pf growth 96h: 11%; Pf growth 48h: 6%; HCV inhibitor: -21%

Results for O=C(c1cc(COc2c(F)cccc2F)on1)N1CCC(c2ccccc2F)C1 (stereo not given) ?
AMA1-RON2 inh: -16%; Pf growth 96h: 9.3µM*; Pf growth 48h: 20%; HCV inhibitor: -10%

How did Cc1ccc2c(c1)-c1c(cnn1CC(=O)Nc1ccccc1N1CCN(C)CC1)CO2 do in these assays?
AMA1-RON2 inh: -5%; Pf growth 96h: -33%; Pf growth 48h: 10µM*; HCV inhibitor: -28%

How did COc1cccc(/C=C/C(=O)OCC(=O)Nc2cccc(S(=O)(=O)NC3=NCCCCC3)c2)c1 do in these assays?
AMA1-RON2 inh: -4%; HCV inhibitor: 9%

Results for CC1CCN(C(=O)COc2ccc(S(=O)(=O)N3CCCC3)cc2)CC1 ?
AMA1-RON2 inh: -5%; Pf growth 96h: 14%; Pf growth 48h: -21%; HCV inhibitor: -15%

What do the screens show for `O=C(C1CCC(CNc2c(N3CCCCC3)c(=O)c2=O)CC1)N1CCc2ccccc2C1` (stereo not given)?
AMA1-RON2 inh: 4%; Pf growth 96h: -44%; Pf growth 48h: 9.3µM*; HCV inhibitor: -7%

What do the screens show for `O=[N+]([O-])c1ncccc1OCc1ccc(Br)cc1F`?
AMA1-RON2 inh: -19%; Pf growth 96h: 58%; Pf growth 48h: 37%; HCV inhibitor: 9%

What do the screens show for `O=C(c1ccc([N+](=O)[O-])s1)N1CCN(c2ccc(C(F)(F)F)cn2)CC1`?
AMA1-RON2 inh: 3%; Pf growth 96h: 3.3µM*; Pf growth 48h: inconclusive; HCV inhibitor: inconclusive

What do the screens show for `C#CCOCCOCCOCCNc1nc(N2CCN(C(=O)[C@H]([C@@H](C)CC)n3cc([C@@H](N)CO)nn3)CC2)nc(N2CCN(C(=O)[C@H](CCCCN)n3cc([C@@H](N)CC(C)C)nn3)CC2)n1`?
AMA1-RON2 inh: 8%; Pf growth 96h: 34%; Pf growth 48h: 9%; HCV inhibitor: 10%

What do the screens show for `O=C(NCCN1CCCC1=O)C1CCC(=O)N(CCc2cccc(F)c2)C1` (stereo not given)?
AMA1-RON2 inh: 8%; Pf growth 96h: 13µM*; Pf growth 48h: 24%; HCV inhibitor: 25%

Results for N=c1oc2cc(O)ccc2cc1C(=O)Nc1ccc(Br)cc1 ?
AMA1-RON2 inh: 4%; Pf growth 96h: 0.74µM*; Pf growth 48h: 46%; HCV inhibitor: inconclusive

Results for O=C1c2c(O)cc(O)cc2O[C@H](c2ccc(O)cc2)[C@H]1O ?
AMA1-RON2 inh: -6%; HCV inhibitor: -5%

Results for CN(C)C(=S)SCCn1c(N)nc(N(C)C)nc1=O ?
AMA1-RON2 inh: 4%; Pf growth 96h: -4%; Pf growth 48h: -12%; HCV inhibitor: 1%

Results for Cc1ccc(-c2nsc3c(N4CCC(C(N)=O)CC4)ncnc23)cc1 ?
AMA1-RON2 inh: -8%; Pf growth 96h: inconclusive; Pf growth 48h: 149%; HCV inhibitor: 16%

Results for Cc1ccc2cc(CN(CC3CCCO3)C(=O)NC3CCCCC3)c(=O)[nH]c2c1C (stereo not given) ?
AMA1-RON2 inh: 2%; Pf growth 96h: 3%; Pf growth 48h: 9%; HCV inhibitor: -29%

Results for O=Cc1cn(-c2ccccc2)nc1-c1cccc([N+](=O)[O-])c1 ?
AMA1-RON2 inh: -6%

Results for CN1c2ccccc2C(C)(C)C12C=Cc1cc(O)ccc1O2 (stereo not given) ?
AMA1-RON2 inh: inconclusive; Pf growth 96h: inconclusive; Pf growth 48h: inconclusive; HCV inhibitor: 5.6µM*

What do the screens show for `O=C(Cn1cccc1C(=O)c1ccccc1)NCc1cccc(Cl)c1`?
AMA1-RON2 inh: -2%; Pf growth 96h: 13µM*; Pf growth 48h: 44%; HCV inhibitor: 11%

How did CC1=C(C(=O)OCc2ccccc2)C(c2ccccc2-c2ccccc2)NC(=O)N1CCCCCC(=O)O (stereo not given) do in these assays?
AMA1-RON2 inh: -4%; Pf growth 96h: 12µM*; Pf growth 48h: inconclusive; HCV inhibitor: 6%[8.37 µM]

Results for CCNc1nc(Oc2ccc(C(=O)OC)cc2)nc(N(C)C)n1 ?
AMA1-RON2 inh: 3%; Pf growth 96h: inconclusive; Pf growth 48h: inconclusive; HCV inhibitor: 9%
